Measured values from PubChem BioAssay (NCATS).
Inconclusive results are not listed. Calls of active or inactive are those of the source. Unless noted, calls come from the whole dose curve; as a rule, active = well fitted curve in the direction sought with a large enough effect; inconclusive = small, poorly fitted or top-dose-only effect, or another doubt; inactive = no such curve, though single readings can be large; an effect the other way counts as inactive or inconclusive.

Tests used:
[1] = AP1 Signaling Pathway (AID 357; active = well fitted curve in either direction with a large enough effect, not every such curve was filed as active;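 note: ME-180 reporter cells stimulated with EGF at its EC50 level; % is set by controls: 0 for no effect and ±100 for the full control effect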)
Method in brief: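 Beta-lactamase reporter under AP-1 response element, ME-180 background. Stimulus: EC50 EGF. Compound exposure 5 h, 37 °C. Detection: CCF4, 2.5 h RT, 460/530 nm. Values: AC50 from titration.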

[2] = molecular target: Cytochrome P450 1A2 (Homo sapiens) (UniProt P05177); assay: p450-cyp1a2 (AID 410; calls by dose curve; note: potency is the fitted concentration of half-maximal effect;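 for activity change, negative = inhibition: -100% = full effect of reference inhibitor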)
Method in brief: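 Luminescent demethylation readout: Luciferin-ME (100uM, equal to Km) turned over by 20nM CYP1A2 for 60 min at room temperature after NADPH regeneration addition, following 10 min compound preincubation. Normalization used 57 uM furafylline as full inhibition.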

[3] = NFAT Signaling Pathway (AID 444; active = well fitted curve in either direction with a large enough effect, not every such curve was filed as active;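 note: carbachol stimulus at about its EC50 of 1 µM final; % is set by controls: 0 for no effect and ±100 for the full control effect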); conditions: Jurkat NFAT-bla M1, carbachol, beta-lactamase ratio, 5 h; at 17.2 µM (top of the series) unless noted
Method in brief: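 Jurkat cells carrying an NFAT-driven β-lactamase reporter and co-transfected muscarinic M1 receptor were treated with compound plus carbachol (1 uM final, an EC50 level) for 5 h at 37 °C. CCF4 loading followed for 1 h at RT; 460/530 nm ratio gave %activity.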

[4] = Stat Signaling Pathway (AID 446; active = well fitted curve in either direction with a large enough effect, not every such curve was filed as active;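 note: ME-180 cervical cancer cells given 40 pM IL-6 alongside compound; SIE-controlled beta-lactamase reporter measured as 460/530 nm FRET emission ratio; % is set by controls: 0 for no effect and ±100 for the full control effect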)
Method in brief: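 Overnight-plated ME-180 cells bearing a STAT Inducible Element beta-lactamase reporter; 5 h co-exposure to compound and 40 pM IL-6; values normalized to 300 pM IL-6 and 125 nM JAK inhibitor controls.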

[5] = molecular target: Glucocorticoid receptor (Homo sapiens) (UniProt P04150); assay: GR-GFP Redistribution (AID 450;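 active = compounds whose dose series gives a full or clear partial fitted curve of increased nuclear translocation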; note: potency is the fitted concentration of half-maximal effect); conditions: U2OS GR-GFP nuclear translocation, laser cytometry, 2 h
[6] = molecular target: Glucocorticoid receptor (Homo sapiens) (UniProt P04150); assay: GR-EFC Redistribution (AID 451; calls by dose curve; note: potency is the fitted concentration of half-maximal effect); conditions: CHO-K1 GR-EFC translocation, beta-gal luminescence, 2 h
Method in brief: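 CHO-K1 cells stably expressing nuclear-localized β-gal enzyme acceptor and GR fused C-terminally to the enzyme donor fragment; ligand-driven nuclear translocation restores β-gal by complementation. Compounds titrated up to 46 uM final, 2 h at 37 °C; luminescence read.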

[7] = molecular target: Mitogen-activated protein kinase 10 (Mus musculus) (UniProt Q61831); assay: JNK3 AlphaScreen Assay (AID 530; active = well fitted curve in either direction with a large enough effect, not every such curve was filed as active;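 note: kinase came from lysate of stimulated human HepG2 cells; signal reports phosphorylation of biotinylated GST-cJun 1-79 at Ser73 with 10 µM ATP; % is set by controls: 0 for no effect and ±100 for the full control effect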)
Method in brief: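 Phosphorylation of biotinylated GST-cJun(1-79) at Ser73 is measured by AlphaScreen proximity luminescence. Enzyme is JNK3 in HepG2 lysates activated with interleukin-1beta and tumor necrosis factor alpha; ATP is 10 uM final.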

[8] = molecular target: 3',5'-cyclic-AMP phosphodiesterase 4B (Homo sapiens) (UniProt Q07343); assay: qHTS Assay for Inhibitors of PDE-IV (AID 607; active = well fitted activation curve with a large enough effect in the main read-out, with a control signal flat, not every such curve was filed as active; note: % of control where 0% means no effect)
Method in brief: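 Live HEK293 cells with a modified cyclic nucleotide-gated (CNG) channel report intracellular cAMP via membrane-potential dye fluorescence (ex 535/em 590 nm). Endogenous PDE-IV was targeted. Compounds were tested at up to 22.9 uM final; RO 20-1724 100 uM served as control.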

[9] = qHTS Assay for Lipid Storage Modulators (AID 1519; calls by dose curve); conditions: Drosophila S3 cells, BODIPY lipid droplet/cell ratio, laser cytometry, cells loaded with oleic acid; for activity change, negative = inhibition: at 25.7 µM (top of the series)
Method in brief: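 Cells seeded at 5,000 per well were treated with compounds over a concentration series and loaded with oleic acid (400 uM, as added). Lipid droplet fluorescence (488 nm excitation, 500-530 nm channel) was read by laser-scanning cytometry and normalized to 20 uM Triacsin C.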

[10] = molecular target: Ubiquitin carboxyl-terminal hydrolase 1 (Homo sapiens) (UniProt O94782); assay: Inhibitors of USP1/UAF1: Pilot qHTS (AID 504865);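 note: rhodamine fluorescence freed from ubiquitin-rhodamine substrate followed over time; top concentration of the series differs between compounds; % is set by controls: 0 for no effect and ±100 for the full control effect; nearly all actives have a fitted effect of over 35% in size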
Method in brief: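 Enzyme-free wells gave the negative control, while test wells held 1nM USP1/UAF1 preincubated with compound for 15 min at room temperature. Ub-Rho at 150nM final started the reaction, and fluorescence at 480/540 nm was recorded kinetically.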

[11] = molecular target: Luciferin 4-monooxygenase (Photinus pyralis) (UniProt P08659); assay: Biochemical firefly luciferase enzyme assay for NPC (AID 624030);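 note: purified P. pyralis luciferase at 10 nM with luciferin and ATP substrate; 0% = DMSO and -100% = full luciferase inhibition by PTC124 control; nearly all actives have a fitted effect of over 70% in size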
Method in brief: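 Counter-screen for direct inhibition of the luciferase enzyme by approved-drug library compounds, run at 10 nM enzyme in 50 mM Tris acetate (final). Luminescence was read within 5 min of enzyme-buffer addition and normalized to PTC124 versus DMSO (0%).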

[12] = S16 Schwann cell viability assay (CellTiter-Glo assay) (AID 624031);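 note: native untransfected S16 rat Schwann cells; cellular ATP luminescence as a viability measure; plate controls were DMSO-treated cells for no effect and cell-free wells for full effect; nearly all actives have a fitted effect of over 70% in size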
Method in brief: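 Parental S16 cells, 24 h compound, 37 °C. ATP-luminescence viability; DMSO = 0% activity, empty wells as reference; curves classified by fit quality and efficacy.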

[13] = S16 Schwann cell PMP22 intronic element beta-lactamase assay (AID 624044; calls by dose curve;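 note: 0% = DMSO and -100% = potassium clavulanate positive control; nearly all actives have a fitted effect of over 15% in size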)
Method in brief: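 Beta-lactamase reporter under a PMP22 intronic regulatory element in stable S16 rat Schwann cells; 24 h compound exposure. 460 nm blue signal normalized between DMSO (0%) and potassium clavulanate, with 535 nm FRET tracking viability; curves classed by r2 and response.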

[14] = qHTS profiling for inhibitors of Plasmodium falciparum proliferation (AID 504749); note: nearly all actives have a fitted effect of over 60% in size; note: potency is the fitted concentration of half-maximal effect;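 for activity, negative = inhibition: 0% = DMSO vehicle and full inhibition = artemisinin control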; conditions: P. falciparum in erythrocytes, SYBR Green DNA, 72 h
Method in brief: (§1)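 Quantitative HTS: compounds pinned into medium, infected erythrocytes added (0.3% parasitemia, 2.5% hematocrit), 72 h culture at 37 C under 5% CO2. Saponin/Triton lysis with SYBR Green I, overnight RT, then fluorescence read.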

C2A = assay: as above; conditions: P. falciparum in erythrocytes, SYBR Green DNA, 72 h; series mostly up to 12.8 µM
Method in brief: as §1

CP217 = assay: as above; conditions: P. falciparum in erythrocytes, SYBR Green DNA, 72 h; series mostly up to 12.8 µM
Method in brief: as §1

CP250 = assay: as above; conditions: P. falciparum in erythrocytes, SYBR Green DNA, 72 h; series mostly up to 12.8 µM
Method in brief: as §1

FAB9 = assay: as above; conditions: P. falciparum in erythrocytes, SYBR Green DNA, 72 h; series mostly up to 12.8 µM
Method in brief: as §1

JCK = assay: as above; conditions: P. falciparum in erythrocytes, SYBR Green DNA, 72 h; series mostly up to 12.8 µM
Method in brief: as §1

SC27B = assay: as above; conditions: P. falciparum in erythrocytes, SYBR Green DNA, 72 h; series mostly up to 12.8 µM
Method in brief: as §1

[15] = measured here: cell count channel max response
[16] = measured here: lipid channel max response
[17] = at 12.8 µM (top of the series), parasite line A
[18] = at 12.8 µM (top of the series), parasite line B

Sequence of Cytochrome P450 1A2 (Homo sapiens) (P05177 whole entry, looked up): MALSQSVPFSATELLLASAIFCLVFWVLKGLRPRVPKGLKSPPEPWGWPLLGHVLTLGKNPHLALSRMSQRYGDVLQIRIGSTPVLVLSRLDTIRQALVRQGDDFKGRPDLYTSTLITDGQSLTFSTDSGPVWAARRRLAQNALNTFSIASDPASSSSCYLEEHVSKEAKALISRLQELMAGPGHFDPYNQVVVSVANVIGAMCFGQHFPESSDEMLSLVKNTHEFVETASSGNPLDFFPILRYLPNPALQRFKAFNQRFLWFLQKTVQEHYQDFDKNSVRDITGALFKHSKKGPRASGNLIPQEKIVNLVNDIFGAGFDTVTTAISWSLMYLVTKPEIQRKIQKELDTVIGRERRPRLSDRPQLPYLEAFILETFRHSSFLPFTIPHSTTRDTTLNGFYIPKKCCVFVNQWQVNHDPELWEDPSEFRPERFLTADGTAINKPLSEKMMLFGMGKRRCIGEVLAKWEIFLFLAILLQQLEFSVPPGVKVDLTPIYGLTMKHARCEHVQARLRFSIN
Sequence of Glucocorticoid receptor (Homo sapiens) (P04150 whole entry, looked up, the tested form may be a part): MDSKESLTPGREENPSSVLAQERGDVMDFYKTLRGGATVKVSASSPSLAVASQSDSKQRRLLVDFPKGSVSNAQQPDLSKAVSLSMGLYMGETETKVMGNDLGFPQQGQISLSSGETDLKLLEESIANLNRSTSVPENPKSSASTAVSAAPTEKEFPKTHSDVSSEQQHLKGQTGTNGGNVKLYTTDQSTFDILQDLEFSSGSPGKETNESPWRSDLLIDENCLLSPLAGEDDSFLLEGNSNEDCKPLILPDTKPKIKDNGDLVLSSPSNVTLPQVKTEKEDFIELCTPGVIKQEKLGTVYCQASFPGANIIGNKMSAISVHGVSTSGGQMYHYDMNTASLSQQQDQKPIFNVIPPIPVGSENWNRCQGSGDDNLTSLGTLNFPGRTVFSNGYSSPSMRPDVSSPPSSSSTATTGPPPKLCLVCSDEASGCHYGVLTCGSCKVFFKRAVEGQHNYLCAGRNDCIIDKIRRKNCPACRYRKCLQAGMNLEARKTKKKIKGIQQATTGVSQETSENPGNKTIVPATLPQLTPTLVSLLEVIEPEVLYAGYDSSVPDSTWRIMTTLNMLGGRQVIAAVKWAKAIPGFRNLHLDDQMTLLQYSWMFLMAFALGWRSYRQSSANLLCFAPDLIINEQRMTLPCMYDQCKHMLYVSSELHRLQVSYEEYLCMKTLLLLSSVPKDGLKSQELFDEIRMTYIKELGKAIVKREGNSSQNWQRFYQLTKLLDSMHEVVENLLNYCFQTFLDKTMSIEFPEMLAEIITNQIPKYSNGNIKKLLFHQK
Sequence of Luciferin 4-monooxygenase (Photinus pyralis) (P08659 whole entry, looked up): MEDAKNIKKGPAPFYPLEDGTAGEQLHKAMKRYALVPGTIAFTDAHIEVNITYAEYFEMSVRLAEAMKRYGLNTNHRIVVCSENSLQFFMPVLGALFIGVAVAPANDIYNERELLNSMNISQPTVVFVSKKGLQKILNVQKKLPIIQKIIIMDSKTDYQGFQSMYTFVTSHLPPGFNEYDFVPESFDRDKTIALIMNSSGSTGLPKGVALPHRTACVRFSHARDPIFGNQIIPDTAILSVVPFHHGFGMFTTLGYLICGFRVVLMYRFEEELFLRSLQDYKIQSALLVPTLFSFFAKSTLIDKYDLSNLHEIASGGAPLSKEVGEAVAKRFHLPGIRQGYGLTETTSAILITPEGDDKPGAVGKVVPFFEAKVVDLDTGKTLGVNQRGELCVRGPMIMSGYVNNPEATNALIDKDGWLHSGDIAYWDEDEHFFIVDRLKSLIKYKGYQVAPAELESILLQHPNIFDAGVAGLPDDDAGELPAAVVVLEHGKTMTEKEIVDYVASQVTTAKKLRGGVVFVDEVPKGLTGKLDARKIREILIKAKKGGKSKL
Sequence of Ubiquitin carboxyl-terminal hydrolase 1 (Homo sapiens) (O94782 whole entry, looked up): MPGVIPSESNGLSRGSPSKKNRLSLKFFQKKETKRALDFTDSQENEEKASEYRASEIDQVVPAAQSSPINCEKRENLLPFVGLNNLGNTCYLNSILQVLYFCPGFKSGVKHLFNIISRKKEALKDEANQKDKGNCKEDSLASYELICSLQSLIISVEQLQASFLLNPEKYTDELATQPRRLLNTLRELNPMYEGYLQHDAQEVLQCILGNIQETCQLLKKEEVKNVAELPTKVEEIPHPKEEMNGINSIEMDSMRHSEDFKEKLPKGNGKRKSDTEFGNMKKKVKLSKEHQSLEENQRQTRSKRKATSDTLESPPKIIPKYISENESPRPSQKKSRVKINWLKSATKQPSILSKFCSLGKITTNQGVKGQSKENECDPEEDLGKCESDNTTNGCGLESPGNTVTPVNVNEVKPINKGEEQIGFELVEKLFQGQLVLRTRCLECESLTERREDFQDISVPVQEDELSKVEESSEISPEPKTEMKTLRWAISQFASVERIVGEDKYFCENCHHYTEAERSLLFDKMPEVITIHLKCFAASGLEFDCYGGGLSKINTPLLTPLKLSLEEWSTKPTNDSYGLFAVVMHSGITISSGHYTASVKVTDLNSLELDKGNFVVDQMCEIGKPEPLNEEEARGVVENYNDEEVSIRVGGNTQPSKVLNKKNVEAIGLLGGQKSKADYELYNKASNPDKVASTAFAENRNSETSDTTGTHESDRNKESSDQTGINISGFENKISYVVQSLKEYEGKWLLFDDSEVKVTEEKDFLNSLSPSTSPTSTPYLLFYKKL
Sequence of 3',5'-cyclic-AMP phosphodiesterase 4B (Homo sapiens) (Q07343 whole entry, looked up): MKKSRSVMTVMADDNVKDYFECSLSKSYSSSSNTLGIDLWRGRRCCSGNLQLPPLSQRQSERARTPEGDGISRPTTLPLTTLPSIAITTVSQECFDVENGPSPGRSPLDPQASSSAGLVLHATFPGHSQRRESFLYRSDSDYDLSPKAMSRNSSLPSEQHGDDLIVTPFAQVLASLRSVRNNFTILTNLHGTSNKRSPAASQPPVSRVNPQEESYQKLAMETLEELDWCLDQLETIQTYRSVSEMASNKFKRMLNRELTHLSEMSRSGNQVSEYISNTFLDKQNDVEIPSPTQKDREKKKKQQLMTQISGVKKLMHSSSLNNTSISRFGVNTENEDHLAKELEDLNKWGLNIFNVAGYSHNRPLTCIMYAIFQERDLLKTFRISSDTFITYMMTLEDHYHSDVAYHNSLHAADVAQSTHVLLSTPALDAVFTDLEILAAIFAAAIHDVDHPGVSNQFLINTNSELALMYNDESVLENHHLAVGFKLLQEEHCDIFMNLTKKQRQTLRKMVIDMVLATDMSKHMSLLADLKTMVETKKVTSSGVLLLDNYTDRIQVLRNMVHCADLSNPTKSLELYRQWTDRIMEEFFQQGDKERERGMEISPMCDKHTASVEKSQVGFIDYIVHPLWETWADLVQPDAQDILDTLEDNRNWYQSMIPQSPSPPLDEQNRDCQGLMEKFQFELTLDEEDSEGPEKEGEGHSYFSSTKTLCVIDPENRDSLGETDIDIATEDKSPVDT

C[C@@H]1O[C@H](O[C@@H]2[C@@H](Oc3cc(O)c4c(c3)O[C@H](c3ccc(O)cc3)CC4=O)O[C@@H](CO)[C@@H](O)[C@H]2O)[C@@H](O)[C@H](O)[C@@H]1O
-6.11%: max response [9, 16]
-4.7%: max response [9, 15]
inactive: outcome [1] | Potency [2] | activity change, negative = inhibition [3] -5.97% | outcome [4] | Potency [5] > 20.6 µM | Potency [6] > 20.6 µM | Potency [7] | outcome [8] | activity change, negative = inhibition [9] -1.64% | Potency [10]

C=CCSC[C@@H]1Nc2cc(Cl)c(S(N)(=O)=O)cc2S(=O)(=O)N1
inactive: outcome [1] | Potency [2] | activity change, negative = inhibition [3] -2.73% | outcome [4] | Potency [5] > 20.6 µM | Potency [6] > 20.6 µM | Potency [7] | outcome [8] | activity change, negative = inhibition [9] -0.966% | Potency [10]
-24.3%: max response [9, 15]
-22.1%: max response [9, 16]

CC(=O)O[C@]1(C(C)=O)CC[C@@H]2[C@@H]3C=C(C)C4=CC(=O)CC[C@@]4(C)[C@H]3CC[C@]21C
-22%: max response [9, 16]
active: Potency [5] 0.00312 µM | Potency [6] 0.0557 µM
-20.2%: max response [9, 15]
inactive: outcome [1] | Potency [2] | activity change, negative = inhibition [3] -7.69% | outcome [4] | Potency [7] | outcome [8] | activity change, negative = inhibition [9] -3.56% | Potency [11] | outcome [12] | Potency [13] | activity, negative = inhibition [14, 17] -0.563% | activity, negative = inhibition [14, 18] 2.77% | Potency (C2A) | Potency (CP217) | Potency (CP250) | Potency (FAB9) | Potency (JCK) | Potency (SC27B)

CO[C@H]1[C@@H](OC(N)=O)[C@H](O)[C@@H](Oc2ccc3c(O)c(NC(=O)c4ccc(O)c(CC=C(C)C)c4)c(=O)oc3c2C)OC1(C)C
inactive: outcome [1] | Potency [2] | activity change, negative = inhibition [3] -13.7% | outcome [4] | Potency [5] > 20.6 µM | Potency [6] > 20.6 µM | outcome [8] | activity change, negative = inhibition [9] -1.82% | Potency [10] | Potency [11] | outcome [12] | activity, negative = inhibition [14, 17] 4.79% | activity, negative = inhibition [14, 18] -4.42% | Potency (C2A) | Potency (CP217) | Potency (CP250) | Potency (FAB9) | Potency (JCK) | Potency (SC27B)
-8.07%: max response [9, 15]
-8.17%: max response [9, 16]

CC(=O)c1cc2ccccc2oc1=O
active: Potency [2] 0.2 µM
inactive: outcome [1] | activity change, negative = inhibition [3] -3.16% | outcome [4] | Potency [5] > 20.6 µM | Potency [6] > 20.6 µM | Potency [7] | outcome [8] | activity change, negative = inhibition [9] -3.99% | Potency [10]
-14%: max response [9, 15]
-18.4%: max response [9, 16]

CC(C)(C)NC[C@H](O)COc1cccc2c1CCC(=O)N2
inactive: outcome [1] | Potency [2] | activity change, negative = inhibition [3] -6.75% | outcome [4] | Potency [5] > 20.6 µM | Potency [6] > 20.6 µM | Potency [7] | outcome [8] | activity change, negative = inhibition [9] -0.554% | Potency [10] | Potency [11] | outcome [12] | Potency [13] | activity, negative = inhibition [14, 17] 7.75% | activity, negative = inhibition [14, 18] -1.3% | Potency (C2A) | Potency (CP217) | Potency (CP250) | Potency (FAB9) | Potency (SC27B)
-2.13%: max response [9, 15]
active: Potency (JCK) 8.91 µM
-1.05%: max response [9, 16]

Cc1n[nH]c(=O)[nH]c1=O
-2.21%: max response [9, 15]
inactive: outcome [1] | Potency [2] | activity change, negative = inhibition [3] -10% | outcome [4] | Potency [5] > 20.6 µM | Potency [6] > 20.6 µM | Potency [7] | outcome [8] | activity change, negative = inhibition [9] 1.08% | Potency [10]
-2.22%: max response [9, 16]

CCOC(=O)[C@H](CCc1ccccc1)N[C@@H](C)C(=O)N1[C@H](C(=O)O)C[C@H]2CCC[C@@H]21
inactive: outcome [1] | Potency [2] | activity change, negative = inhibition [3] -18.7% | outcome [4] | Potency [5] > 20.6 µM | Potency [6] > 20.6 µM | Potency [7] | outcome [8] | activity change, negative = inhibition [9] -3.49% | Potency [11] | outcome [12] | Potency [13] | activity, negative = inhibition ([14]; at 28.7 µM (top of the series), parasite line A) 14.3% | activity, negative = inhibition ([14]; at 28.7 µM (top of the series), parasite line B) 4.68% | Potency (C2A) | Potency (CP217) | Potency (CP250) | Potency (FAB9) | Potency (JCK) | Potency (SC27B)
-7.94%: max response [9, 16]
-8.48%: max response [9, 15]

C=CCN1C(=CCO)[C@H]2C[C@H]3[C@@H]1CC[C@@]31c3ccccc3N3C=C4[C@@H]5N(/C=C/2[C@H]31)c1ccccc1[C@]51CC[C@H]2[C@H]1C[C@@H]4/C(=C/CO)N2CC=C
-16.1%: max response [9, 15]
inactive: outcome [1] | Potency [2] | activity change, negative = inhibition [3] -23.2% | outcome [4] | Potency [5] > 20.6 µM | Potency [6] > 20.6 µM | Potency [7] | outcome [8] | activity change, negative = inhibition [9] 0.271% | Potency [11] | outcome [12] | Potency [13] | activity, negative = inhibition [14, 17] 1.83% | activity, negative = inhibition [14, 18] 0.223% | Potency (C2A) | Potency (CP217) | Potency (CP250) | Potency (FAB9) | Potency (JCK) | Potency (SC27B)
-15.8%: max response [9, 16]

C[C@@]12CC[C@H]3[C@@H](CCC4=CC(=O)CC[C@]43C)[C@H]1CC[C@H]2C(=O)CO
inactive: outcome [1] | Potency [2] | activity change, negative = inhibition [3] -6.24% | outcome [4] | Potency [6] > 20.6 µM | Potency [7] | outcome [8] | activity change, negative = inhibition [9] -5.79% | Potency [11] | outcome [12] | Potency [13] | activity, negative = inhibition [14, 18] 3.27% | Potency (C2A) | Potency (CP217) | Potency (CP250) | Potency (FAB9) | Potency (JCK) | Potency (SC27B)
-9.53%: max response [9, 16]
-3.01%: max response [9, 15]
active: Potency [5] 0.0622 µM | Potency ([14]; parasite line A) 4.47 µM

O=c1[nH]c(=O)n([C@@H]2C[C@H](O)[C@H](CO)O2)cc1C(F)(F)F
-7.04%: max response [9, 15]
-7.97%: max response [9, 16]
inactive: outcome [1] | Potency [2] | activity change, negative = inhibition [3] 1.4% | outcome [4] | Potency [5] > 20.6 µM | Potency [6] > 20.6 µM | Potency [7] | activity change, negative = inhibition [9] -0.507% | Potency [10]
